This is one part of a sample in which hits are shown more often than they occur.
TbPYK inhibitor = blocks Trypanosoma brucei pyruvate kinase | Potency, µM (highest dose often 76.8 µM), inactives show at the highest dose activity, negative = inhibition, hits mostly inhibitors | 410,000 tested, 0.12% active | Q57TT1 | AID 624173 | TbPYK enzyme, Kinase-Glo Plus ATP luminescence, 45 min; note: potency is the fitted concentration of half-maximal effect; % is set by controls: 0 for no effect and ±100 for the full control effect; nearly all actives have a fitted effect of over 50% in size
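Glycolytic pyruvate kinase of T. brucei was incubated with substrate, test compound and 130 uM ADP for 45 minutes at room temperature. Luminescent Kinase-Glo Plus signal was measured after 10 minutes.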
Shiga inhibitor = blocks Shiga toxin action in Vero cells | inhibition, % at 38.7 µM | AID 2315 | Vero cells, Shiga toxin protein synthesis inhibition reporter | 290,000 tested, 9.2% active; in the data active = inhibition mostly above about 28%, no sharp cut-off; inactive = mostly below about 43%; note: 0% is about no effect
LmPK inh = blocks Leishmania mexicana pyruvate kinase activity | Q27686 | purified LmPK, Kinase-Glo ATP luminescence, 1 h | Potency, µM (series often up to 57.5 µM), without a hit: at the top dose activity change, negative = inhibition, hits mostly inhibitors | 290,000 tested, 0.37% active; note: potency is the fitted concentration of half-maximal effect; % is set by controls: 0 for no effect and ±100 for the full control effect
Target sequence (Q27686 whole entry, looked up): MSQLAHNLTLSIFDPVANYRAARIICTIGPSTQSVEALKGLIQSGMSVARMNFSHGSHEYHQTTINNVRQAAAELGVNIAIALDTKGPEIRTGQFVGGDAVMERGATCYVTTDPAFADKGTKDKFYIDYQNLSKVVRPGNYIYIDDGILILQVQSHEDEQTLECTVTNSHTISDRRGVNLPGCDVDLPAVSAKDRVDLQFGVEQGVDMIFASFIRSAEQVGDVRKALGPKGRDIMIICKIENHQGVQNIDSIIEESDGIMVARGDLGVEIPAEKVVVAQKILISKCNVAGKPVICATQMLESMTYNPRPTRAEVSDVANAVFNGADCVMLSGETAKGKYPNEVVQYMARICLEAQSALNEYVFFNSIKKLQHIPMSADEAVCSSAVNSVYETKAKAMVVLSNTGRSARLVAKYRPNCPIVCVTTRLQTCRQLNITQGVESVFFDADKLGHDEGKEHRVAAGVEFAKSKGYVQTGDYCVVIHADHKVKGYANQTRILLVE
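Purified LmPK (0.1 nM) converted ADP (0.1 mM) to ATP with PEP (0.5 mM) in imidazole buffer pH 7.2 with KCl and MgCl2, 1 h at room temperature. ATP was read by Kinase-Glo luminescence; data normalized to uninhibited and no-enzyme controls.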
CHX counter = counter-screen for Shiga toxin inhibitors: cycloheximide protein synthesis inhibition; cell reporter, cycloheximide protein synthesis inhibition counterscreen; max response, %; 300,000 tested, 12% active; in the data active = max response mostly above about 13%, no sharp cut-off; inactive = mostly below about 14%; note: read at 38.3 µM for the half of the compounds with a filed dose; 0% is about no effect
FBPA Giardia inh = blocks Giardia fructose-bisphosphate aldolase activity. A8B2U2. purified Giardia FBPA. Potency, µM (series often up to 59.6 µM), inactives show top-dose activity, negative = inhibition, actives largely listed as inhibitors. 290,000 tested, 0.71% active. AID 2451; note: potency is the fitted concentration of half-maximal effect; % is set by controls: 0 for no effect and ±100 for the full control effect; nearly all actives have a fitted effect of over 55% in size
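40 nM FBPA preincubated 10 min at RT with compound (up to 57.5 uM final), then substrate plus GAPDH/TPI/NAD/arsenate coupling and diaphorase/resazurin added. Fluorescence read after 20 min at RT, 525/598 nm.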
RE007 growth inh = less growth of the S. pombe RE007 Vpr strain; S. pombe RE007 Vpr strain, BacTiter-Glo ATP luminescence, 24 h; Potency, µM (series often up to 92.2 µM), without a hit: top-dose activity change, negative = less growth, most hits filed as inhibitors; 360,000 tested, 0.21% active; AID 651644; active = well fitted falling curve with a large enough effect; inconclusive = small, poorly fitted or top-dose-only effect; inactive = no such curve, though single readings can be large or run the other way; note: potency is the fitted concentration of half-maximal effect; % is set by controls: 0 for no effect and ±100 for the full control effect; nearly all actives have a fitted effect of over 50% in size
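Fission yeast RE007 carrying one integrated HIV-1 vpr copy, seeded at OD 0.01 in PMG+AL medium with 23 nL pinned compound. Grown 24 h at 30 degrees; viability read by BacTiter-Glo luminescence after 5 min.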
* hit, by the source's call; ? = inconclusive; / = no result given; + = active, no number; [ ] = dose if it differs, or a comment. Unless noted, calls come from the whole dose curve; as a rule, active = well fitted curve in the direction sought with a large enough effect; inconclusive = small, poorly fitted or top-dose-only effect, or another doubt; inactive = no such curve, though single readings can be large; an effect the other way counts as inactive or inconclusive.

SMILES | TbPYK inhibitor | Shiga inhibitor | LmPK inh | CHX counter | FBPA Giardia inh | RE007 growth inh
Cn1c(=NC(=O)c2cccc([N+](=O)[O-])c2)sc2ccccc21 | 4.1% | 118.7* | -9.0% | 26.9* | 1.4% | 1.3%
O=C(NC(=O)c1c(F)cccc1F)Nc1ccc(Cl)cc1 | / | / | / | / | 0.9% | /
O=C(OCc1nc2ccccc2s1)c1ccc(Br)s1 | -5.5% | 28.9 | -4.7% | 24.6* | / | -9.2%
Nc1ccc2oc(-c3ccccc3Cl)nc2c1 | -17.1% | 36.1* | ? | 20.6* | -6.4% | ?
CC(C)C(=O)Nc1ccc(NC(=O)c2ccccn2)cn1 | -13.7% | 41.6* | ? | 26.5* | -17.1% | -16.0%
CCOc1ccc(C(=O)N2CCCCCC2)cc1 | 2.4% | 11.3 | 0.7% | 0.9 | 0.5% | 23.5%
CN(C)CCC(=O)c1cccc(Br)c1 | -7.6% | 7.9 | 3.4% | 10.6 | 7.9% | ?
Cc1ccc(CNCC(O)c2ccccc2)s1 (stereo unspecified) | 0.4% | 5.3 | 2.2% | 13.5* | -17.2% | -7.2%
Cc1ccc(NC(=O)c2ccc3c(c2)C(=O)N(CC2CCCO2)C3=O)cc1C (stereo unspecified) | -4.0% | 67.3* | 0.7% | 44.9* | -5.6% | 12.1%
O=C(N/N=C/c1ccc(O)cc1)c1cc(C23CC4CC(CC(C4)C2)C3)[nH]n1 | 1.6% | 47.7 | 1.6% | 2.3 | -1.7% | -19.2%
CCOc1ccc(S(=O)(=O)NCCc2ccccn2)cc1 | -6.5% | / | / | / | / | 0.8%
CCc1ccc2c(c1)C(NC(C)=O)C(=O)N2CCN1CCOCC1 (stereo unspecified) | -22.6% | -2.3 | -6.5% | -0.8 | 29.9% | 2.8%
Cc1ccn2c(c1)nc(=S)n2C(=O)c1ccccc1 | -28.2% | 121.1* | ? | 114.2* | -3.3% | -1.5%
N#C/C(=C\c1cccc(O)c1)C(=O)Nc1ccc2c(c1)OCCO2 | -4.5% | 82.5* | 0.4% | 60.2* | -2.1% | 11.1%
Clc1ccccc1OCCn1nnc2ccccc21 | -6.7% | 62.9* | -1.1% | 44.9* | 5.1% | 0.1%
CCOC(=O)Cc1csc(NC(=O)Nc2cccc(OC)c2)n1 | -2.0% | 29.7 | -0.2% | 17.3* | -4.0% | 4.7%
Cc1cc(OCC(=O)Nc2ccc3c(c2)OCCO3)ccc1Cl | -3.3% | 106.9* | -2.1% | 38.7* | 4.6% | -22.2%
Cc1cc(NC(=O)c2ccc(-c3ccccc3[N+](=O)[O-])o2)no1 | -6.9% | / | / | / | / | -3.4%
COc1ccc(Oc2ncc3nc(C)c(=O)n(-c4ccc(OC)cc4)c3n2)cc1 | 0.0% | / | / | / | -1.1% | /
CCOC(=O)c1cc(-c2ccc(OC)cc2)n(CCC(=O)Nc2ccc(OC)cc2OC)c1C | -14.0% | / | / | / | / | /
Clc1cccc(N/N=C/c2ccc(N3CCOCC3)cc2)c1 | 5.7% | 31.6 | 0.6% | 37.7* | 1.8% | 172.0%
COc1ccccc1NC(=O)Nc1ccnn1C1CCN(C(=O)c2ccccn2)CC1 | 0.4% | -2.3 | -4.3% | 0.6 | / | -16.3%
COc1ccccc1CN(C)C(=O)c1ccc(S(=O)(=O)Nc2c(C)n(C)n(-c3ccccc3)c2=O)cc1 | 3.8% | / | / | / | / | -5.3%
CCCSc1ncnc2c1oc1ccccc12 | 0.2% | 27.1 | -1.8% | 25.0* | 4.2% | -0.7%
COc1ccc(-c2oc3ccccc3c2C(=O)OCc2ccccc2)cc1 | -6.0% | 33.7* | 6.0% | 31.0* | 13.4% | 1.0%
SMILES | TbPYK inhibitor | Shiga inhibitor | LmPK inh | CHX counter | FBPA Giardia inh | RE007 growth inh
Cc1ccc(NC(=O)c2ccc3nc[nH]c3c2)c(O)c1 | -0.2% | 73.5* | 1.5% | 32.7* | -1.2% | 5.6%
O=C(Nc1nc2c(Cl)cccc2s1)c1ccc([N+](=O)[O-])o1 | -1.3% | / | -3.2% | 1.9 | -4.1% | -15.0%
Cc1ccc2oc(-c3ccc(C)c(NC(=O)/C=C/c4ccc(Cl)cc4)c3)nc2c1 | 3.3% | / | / | / | / | /
COc1ccc(C(=O)CC2(O)C(=O)N(Cc3cccc(C(F)(F)F)c3)c3ccccc32)cc1 (stereo unspecified) | 7.4% | / | / | / | / | /
Cc1ccc(CNC(=O)CN(C)S(=O)(=O)c2cccs2)cc1 | -1.8% | 22.7 | -0.9%[11.5 µM] | 27.5* | 1.2% | 0.3%
Cc1ccccc1NC(=S)Nc1ccccn1 | -15.1% | 52.3* | 4.1% | 26.0* | -28.6% | -14.3%
O=C(CSc1nnc2[nH]c(=O)cc(-c3ccccc3)n12)Nc1ccc(OC(F)(F)F)cc1 | -5.3% | / | / | / | / | /
